According to ChEMBL document CHEMBL4513216, “Probing the Open Global Health Chemical Diversity Library for Multistage-Active Starting Points for Next-Generation Antimalarials” (ACS Infect Dis, 2020):
The whole screen tested about 69,000 compounds, of which about 8,600 (12%) showed an effect of 50% or more. The full list was thinned out, with strong results kept by preference.

What follows are compounds tested on Plasmodium berghei (assay: Screen against P. berghei liver stage (PbLuc), transformed with Luciferase, at 10uM). Details: tested at 10 uM.
Format: functional, HepG2

Structure (SMILES) | INHIBITION
COCCN1CC[C@@H]2OC[C@H](C(=O)NCc3cccs3)C[C@@H]2C1 | 41.5%
CCN(CC)C(=O)CN1CCCC(c2nc(C)c3c(n2)N(C)CCC3)C1 (configuration not stated) | 36%
Nc1ncc(-c2ccc(Cl)cc2)c(C2CCCNC2)n1 (configuration not stated) | 31.6%
CCn1nc(C)c(CN2CCCC(c3ccc(C(=O)O)cc3)C2)c1C (configuration not stated) | 62.4%
Cc1ccccc1NC(=O)N1CC[C@@H]2CN(C)S(=O)(=O)[C@@H]2CC1 | -6.05%
C[C@@H]1CN(C(=O)CCCN2CCCC2)CC[C@@]1(O)C1CCOCC1 | 10.6%
Cn1cccc1C(=O)N1C[C@H]2CN(CC3CC3)C(=O)[C@H]2C1 | 2.26%
Cc1nc(CN2CCN(C(=O)CC(C)(C)c3ccccc3)CC2)no1 | -73.6%
COCCOc1cccc(C(=O)N2CCCC(n3ccnc3)C2)c1 (configuration not stated) | 33.7%
COc1ccc(Cl)cc1-n1nc(C2CCCC2)nc1Cn1cnnn1 | 70.4%
Cc1cncc(C2CCCN(C(=O)c3scnc3C)C2)n1 (configuration not stated) | 51.7%
NC(=O)CNC(c1ccccc1)c1ccc(OC(F)F)cc1 (configuration not stated) | -11.9%
CN(CCC(=O)N1CCc2sccc2C1)Cc1cnn(C)c1 | 19.2%
CC(=O)N1C[C@H](NC(=O)c2csc(C(C)C)c2)[C@@H](C(C)C)C1 | 51.1%
CC(C)c1noc(CCC(=O)N2CCSCC2)n1 | 51.8%
CN(C)c1ncc(-c2cc(C(=O)N3CCCC3)n(CC3CC3)c2)cn1 | 3.58%
CCn1cc(CN2CCC(C3CCN(C)CC3)CC2)cc1C#N | 66.1%
Cc1cnc(C)c(N2CCC(c3nccn3Cc3cscn3)CC2)n1 | 8.51%
CS(=O)(=O)NCCC(=O)Nc1cnn(-c2ccccc2Cl)c1 | 7.08%

Structure (SMILES) | INHIBITION
CN(Cc1cn2c(n1)CN(CC1CCOC1)CC2)Cc1ccco1 (configuration not stated) | 53.2%
C[C@@H]1CN(C(=O)c2cc(Cn3cnc4ccccc43)on2)C[C@H](C)O1 | 30.5%
CN1C(=O)[C@@H]2CC[C@H]1CN(C(=O)Nc1ccccc1C(F)(F)F)C2 | -53.7%
CCc1ncc2c(n1)CN(Cc1cnc(C)cn1)CC2 | 25.2%
Cc1nc(-c2ccncc2)ncc1C(C)NC(=O)C1=NN(C)C(=O)CC1 (configuration not stated) | -9.29%
CC(C(=O)N1CCCN(Cc2cnn(C(C)C)c2)CC1)n1ccnc1 (configuration not stated) | 48.1%
COC(=O)CC(NC(=O)c1ccccc1OC)c1cccs1 (configuration not stated) | 40%
CSc1ncccc1C(=O)NCCC(O)c1cccs1 (configuration not stated) | 26%
CN(C)CCCn1ccnc1C1CCCN(c2ncc(Cl)cc2F)C1 (configuration not stated) | 17.5%
CN(C)Cc1nn(C)c2c1CCN(C(=O)c1cnccn1)C2 | -43.1%
Cc1nc2sccn2c1CN(CCCN(C)C)Cc1ccco1 | 33.5%
O=C(NCCN1CCCCC1=O)C1CCC(=O)N(C2CCCC2)C1 (configuration not stated) | 55.6%
O=C(c1cnccn1)N1C[C@@H]2OCC(=O)N(CC3CCCCC3)[C@@H]2C1 | 26.4%
Cc1ccc(S(=O)(=O)N2C[C@H]3C[C@H](NC(=O)c4cc[nH]n4)[C@H]3C2)cc1 | 64.1%
Cc1ccc(C(=O)N2CCc3nc4c(C)csc4c(=O)n3CC2)cn1 | 57.5%
Cc1cc(C(=O)N2CCCC(c3nccn3C)C2)cc(S(N)(=O)=O)c1C (configuration not stated) | -2.98%
COc1ccnc(N2CCC3(CCCN(C(C)C)C3=O)C2)n1 (configuration not stated) | 48.8%
CCN1CCN(C(=O)c2cc(-c3cccs3)cs2)CC1 | -15.5%
CS(=O)(=O)N1CCC2(CCN(C(=O)c3cccs3)CC2)CC1 | 32.1%

Structure (SMILES) | INHIBITION
Cc1nn(CCC(=O)N2CCCC(OCc3cccnc3)C2)c(C)c1C (configuration not stated) | 41.2%
Cc1nn(C)c2cn(C(C)C(=O)NCc3ccc(F)cc3)nc12 (configuration not stated) | 19.3%
CN(CCc1noc(C2CC2)n1)C(=O)C1(N2CCCC2)CCCC1 | 10.7%
CN(C)C(=O)c1cnc2n1CCN(Cc1ccsc1)C2 | 3.11%
CC(C)(O)CCc1cccc(C(=O)N2CCC[C@H]2C(N)=O)c1 | 40.2%
Cc1ncsc1CNC(=O)N(Cc1ccccc1)CC(C)(C)O | 47.4%
CN1CCCC(c2cncc(C(=O)NCc3ccccc3Cl)n2)C1 (configuration not stated) | -54.1%
Cc1ccc(NC2CCN(C(=O)c3ccc(C)o3)CC2)nn1 | 51.65%
CCN1CCN(C(=O)c2cccc(CN3CCOCC3)c2)CC1 | -14.8%
CC(C)c1nn(C)cc1CNCc1cccc(N(C)C)c1 | 12.4%
CC(C)Nc1ncnc2c1CCN(C(=O)c1ccc[nH]1)CC2 | 70.7%
CCc1nc(C2CCCN2C(=O)CCc2nc(C3CC3)no2)no1 (configuration not stated) | -9.19%
CC(C)CCN1C2(CCN(C(=O)CN(C)C)C2)c2ccccc2S1(=O)=O (configuration not stated) | 21.4%
Cc1n[nH]c(C)c1C1COCCN1C(=O)Cc1cccc(F)c1 (configuration not stated) | 16.8%
COCc1ncc(CN(CCN(C)C)Cc2ccc(C)s2)cn1 | 38.7%
CN(C)C(=O)CN1CCCC(CCCc2ccccn2)(C(N)=O)C1 (configuration not stated) | -50.2%
Cc1cc(C)nc(NCCCC(=O)NCCn2ccc3ccccc32)n1 | 28.5%
Cc1cccc(CN2CC3(CCN(Cc4ccco4)CC3)OCC2=O)n1 | -16.2%
O=C(NCCC1CN(Cc2c[nH]cn2)CCO1)c1ccccc1O (configuration not stated) | 18.6%
